A selection: hits, their analogues and other compounds. The true share with any hit is near 2.9%.
E-sel TNF inh – blocks E-selectin expression induced by TNF alpha; inhibition, % at 2 µM; HUVEC TNFa-induced E-selectin immunofluorescence, high content; 120,000 compounds, 0.71% hits; AID 1246;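 active means inhibition above the batch mean plus 3 SD, and confirmed as a hit on visual image review, cut at about 43% in these data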;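 further: 0% = TNF-stimulated DMSO wells and 100% = unstimulated control wells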
Candida biofilm – kills Candida albicans biofilms; C. albicans biofilm + clotrimazole, Alamar Blue; inhibition, % at 6 µM; 85,000 compounds, 0.14% hits;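 active means inhibition above 20%; inactive means inhibition below 20%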;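 further: preformed 24 hr biofilms exposed to compound for 48 hr; 0% = biofilm without compound and 100% = blank killed by clotrimazole plus chlorhexidine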
ERb coact inh – ER-beta (human) coactivator binding inhibition | TR-FRET ER-beta LBD / SRC1-Cy5 peptide binding; receptor agonist-loaded with 1 µM estradiol | inhibition, % at 25.6 µM | Q92731 | 86,000 compounds, 1.3% hits;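 active means compounds whose percent inhibition of the receptor-coactivator binding signal exceeds about 50% in the single-dose screen, limit read from the data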;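 further: 0% = receptor plus peptide wells without compound and 100% = peptide-only wells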
F-actin modifier – modifiers of cytoskeleton assembly | HUVEC TNFa F-actin phalloidin imaging, high content | inhibition, % at 2 µM | 91,000 compounds, 0.18% hits;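 active means inhibition above the batch mean plus 3 SD and confirmed as a hit by visual image inspection, cut at about 30% in these data, passing the limit was not always enough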
ERa coact pot – ER-alpha (human) coactivator binding potentiation; coactivator binding (% of control), % at 25.6 µM; 86,000 compounds, 1.3% hits; P03372; TR-FRET ERalpha-LBD/SRC-Cy5 coactivator binding, 2 h; 100 = basal binding, no effect; in the data active means activity above about 200%;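 further: binding measured in presence of low estradiol as agonist stimulus; 0% = peptide alone without receptor and 100% = receptor with peptide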
Target sequence (P03372 whole entry, looked up, the tested form may be a part): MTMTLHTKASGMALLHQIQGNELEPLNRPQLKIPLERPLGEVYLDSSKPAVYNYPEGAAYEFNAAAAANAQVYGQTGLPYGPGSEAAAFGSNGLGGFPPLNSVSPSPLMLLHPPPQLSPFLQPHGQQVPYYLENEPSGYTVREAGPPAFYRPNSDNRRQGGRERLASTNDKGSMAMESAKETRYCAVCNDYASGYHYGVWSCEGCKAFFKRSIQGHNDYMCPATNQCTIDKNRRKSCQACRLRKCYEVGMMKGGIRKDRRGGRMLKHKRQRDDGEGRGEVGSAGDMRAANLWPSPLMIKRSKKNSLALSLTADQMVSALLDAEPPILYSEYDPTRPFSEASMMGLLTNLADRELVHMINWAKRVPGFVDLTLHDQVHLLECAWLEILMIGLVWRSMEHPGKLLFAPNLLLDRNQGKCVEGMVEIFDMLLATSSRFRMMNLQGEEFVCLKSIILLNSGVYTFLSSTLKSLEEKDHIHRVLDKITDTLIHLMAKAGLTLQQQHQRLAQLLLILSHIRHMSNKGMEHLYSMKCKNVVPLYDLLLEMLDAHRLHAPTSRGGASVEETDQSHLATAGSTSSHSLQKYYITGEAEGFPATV
ERa coact inh – ER-alpha (human) coactivator binding inhibition | P03372 | TR-FRET ER-alpha LBD / SRC-1 peptide, estradiol-bound | inhibition, % at 25.6 µM | 86,000 compounds, 1.7% hits; in the data active means inhibition above about 50%;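 further: 0% = receptor plus peptide control and 100% = peptide only without receptor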
* hit, by the source's call; nt = no result given; + = active, no number; [ ] = dose if it differs, or a comment.

SMILES | E-sel TNF inh | Candida biofilm | ERb coact inh | F-actin modifier | ERa coact pot | ERa coact inh
CCN(CC)c1ccc(/C=c2/sc3nnc(-c4ccccc4C)n3c2=O)cc1 | 14 | 3 | 28 | 0 | 413*[fluorescence artefact?] | 41
O=C(CSc1ccc2nnc(-c3ccccn3)n2n1)N1CCOCC1 | nt | 46* | 2 | -2 | 93 | -7
Cc1cc(NC(=O)CSc2nnc3c(C)cc4cc5c(cc4n23)OCO5)no1 | nt | 6 | 26 | nt | 171 | 52*[fluorescence artefact?]
COc1ccc2oc(=O)c(-c3nnc(NCc4ccco4)s3)cc2c1 | -2 | 2 | 57*[fluorescence artefact?] | -13 | 181 | 45
Cc1nnc(NN2CCOCC2)[nH]c1=O | 0 | nt | nt | nt | nt | nt
CN(C(=O)COC(=O)C1c2ccccc2Oc2ccccc21)C1CCS(=O)(=O)C1 (stereo not given) | nt | -3 | -3 | -5 | 129 | -4
CN(C)CC(=O)N1c2ccccc2CCc2ccc(NC(=O)c3ccc(N)cc3)cc21 | 29 | 3 | 69*[fluorescence artefact?] | 2 | 36 | 79*
CSc1cccc(NC(=O)CN(c2cccc(C)c2)S(C)(=O)=O)c1 | -26 | -2 | 1 | 6 | 110 | 6
O=C1c2ccsc2SCCN1Cc1ccc(Cl)cc1 | 6 | 12 | 56*[fluorescence artefact?] | -8 | 76 | 16
COc1cccc(NC2=Nc3cccc4cccc2c34)c1 | 10 | nt | nt | nt | nt | nt
COc1ccc2c(c1OC)C(=O)N1N=C(c3ccc(O)cc3)CC21 (stereo not given) | 3 | nt | nt | 10 | nt | nt
CC(NC(=O)c1cc2c(=O)n(C)c3ccccc3c2n1C)c1ccc2c(c1)OCCO2 (stereo not given) | nt | 4 | 6 | 5 | 277*[fluorescence artefact?] | 19
CN(C)c1cccc(C(=O)Nc2cc(C(F)(F)F)ccc2-n2cnc3ccccc32)c1 | -13 | nt | nt | nt | nt | nt
CO/C([O-])=N/c1c[n+](-c2ccc(Cl)cc2)no1 | 59* | 4 | 1 | 30 | 95 | 4
COc1ccc2cc3cc(C(=O)Nc4cc(OC)c(OC)c(OC)c4)oc3nc2c1 | -7 | -2 | 2 | -14 | 144 | 1
CCOc1ccc(-c2noc(CCCC(N)=O)n2)cc1OC | 1 | 5 | -13 | 0 | 107 | -3
CC(C)C(c1nnnn1Cc1ccc2c(c1)OCO2)N1CCN(C)CC1 (stereo not given) | 42* | 8 | -6 | -9 | 110 | -3
CC(=O)NC(Cc1ccccc1C)C(=O)NC1CCN(c2ncccc2[N+](=O)[O-])CC1 (stereo not given) | -9 | nt | nt | nt | nt | nt
Cc1cc(Nc2ccc(Br)cc2F)n2nc(C)nc2n1 | -13 | 5 | -11 | nt | 117 | -2
NC(=O)c1sc2nc3c(c(-c4ccco4)c2c1N)CCC3 | 24 | nt | 54*[fluorescence artefact?] | 7 | 48 | 20
C[C@@H]1CC[C@@]2(O[C@H](CCO)C[C@@H](O)[C@@H]2O)O1 | 64* | nt | nt | nt | nt | nt
COc1cc(NC(=O)c2noc3c2CCC3)c(OC)cc1Cl | -43 | -3 | 86*[fluorescence artefact?] | nt | 25 | 88*[fluorescence artefact?]
Cc1cc(/C=N/Nc2ccc([N+](=O)[O-])cn2)c(C)n1-c1ccccc1 | 16 | 25* | 9 | 9 | 102 | -1
O=C1C2CC=C(Cl)CC2C(=O)N1CCN1CCOCC1 (stereo not given) | 21 | 6 | 6 | 17 | 103 | -1
CN(C)c1ccc(NC(=O)CN2CCN(CC(=O)Nc3ccc(F)cc3)CC2)cc1 | -1 | -1 | 54*[fluorescence artefact?] | nt | 64 | 16
SMILES | E-sel TNF inh | Candida biofilm | ERb coact inh | F-actin modifier | ERa coact pot | ERa coact inh
c1cnc(N2CCN(c3nc4ccccc4n4cnnc34)CC2)nc1 | -4 | 11 | 1 | 2 | 96 | 0
COc1ccc(C(=O)Nc2ccc(Cl)cc2C(=O)NCc2ccco2)cc1 | -19 | 8 | 10 | -26 | 131 | 3
OC(CNCCC1C=Nc2ccccc21)Cn1c2ccc(Cl)cc2c2cc(Cl)ccc21 (stereo not given) | -17 | nt | nt | nt | nt | nt
C/C(CC1CC2=C(CC1(C)C)C(C)(C)CCC2)=N\NC(N)=S (stereo not given) | -10 | 10 | 0 | 4 | 80 | 0
Cn1cnnc1SCC(=O)Nc1nc(-c2ccccc2)cs1 | -14 | nt | nt | nt | nt | nt
COc1ccc(-c2nnc3n2N=C(c2cccc(Br)c2)CS3)cc1OC | -5 | 8 | 49 | nt | 233* | 39
CCOC(=O)c1c(N)sc(C(O)(C(F)(F)F)C(F)(F)F)c1-c1ccccc1 | nt | 82* | -2 | -9 | 41 | -2
COc1ccc(-c2ccc(-c3noc(C)n3)c(OC)n2)cc1 | -16 | 8 | 9 | -12 | 152 | 13
O=C(NCC1CCCN(Cc2ccc3nonc3c2)C1)c1ccc(F)cc1 (stereo not given) | 2 | nt | nt | nt | nt | nt
O=c1oc2ccc(Cl)cc2cc1-c1nnc(Nc2cccc(C(F)(F)F)c2)s1 | -33 | nt | nt | nt | nt | nt
O=C(c1cnc(Cl)c(Cl)c1)N1CCC(Cc2ccccc2)CC1 | 19 | nt | nt | nt | nt | nt
COC(=O)C(/C=N/OCc1ccc([N+](=O)[O-])cc1)NC(=O)c1cccc(Cl)c1 (stereo not given) | 12 | 11 | 20 | -15 | 395*[fluorescence artefact?] | 24
Cc1occc1C(=O)Nc1ccccc1NC(=O)c1ccoc1C | 2 | 5 | 55* | -4 | 116 | 58*
CCOC(=O)N1CCN(C(=O)CSc2nc3c(cnn3-c3ccc(Cl)cc3)c(=O)[nH]2)CC1 | 3 | 20* | -6 | nt | 128 | -3
C=C(C)CSc1nc(N)c(C#N)c(-c2ccc(C)cc2)c1C#N | -33 | 5 | -1 | -8 | 108 | -3
COc1ccccc1N1CCN(C2CCN(S(=O)(=O)c3ccc4ccccc4c3)CC2)CC1 | 21 | 9 | -2 | -2 | 119 | 7
COc1cccc(NC(C)C(=O)Nc2cc([N+](=O)[O-])ccc2Cl)c1 (stereo not given) | 11 | nt | nt | nt | nt | nt
Oc1c(/C=N/Nc2cccc3cccnc23)ccc2ccccc12 | 10 | nt | nt | nt | nt | nt
Cc1c(Cl)cccc1N1C(=O)CC(N(O)c2ccccc2)C1=O (stereo not given) | 100* | 8 | 4 | -1 | 101 | -25
CCNc1nc(C23CC4CC(CC(C4)C2)C3)cs1 | -7 | nt | nt | nt | nt | nt
CNC(=O)c1csc(-c2ccc(C)cc2)n1 | -1 | nt | nt | 4 | nt | nt
CCOc1cccc2cc(-c3nnc(NCc4ccco4)s3)c(=O)oc12 | 2 | 4 | 49 | -5 | 75 | 53*
CCN1CCc2c(sc(N)c2C#N)C1 | 2 | 1 | 77*[fluorescence artefact?] | nt | 26 | 65*[fluorescence artefact?]
COc1ccc(-c2noc(CCC(=O)Nc3cccc(C)c3)n2)cc1 | -6 | 8 | -8 | -6 | 108 | -13
CCCn1c(=NC(=O)c2ccco2)c(C(=O)OCC)cc2c(=O)n3ccccc3nc21 | 58* | 10 | 9 | -7 | 95 | -1
COCC(C)n1c(SCC(=O)N(C)C2CCS(=O)(=O)C2)nc2ccccc2c1=O (stereo not given) | -5 | nt | nt | nt | nt | nt
CCOc1ccccc1CNC(=O)Cn1c(=O)oc2ccccc21 | -19 | 3 | 55*[fluorescence artefact?] | -19 | 90 | 8
